ChEMBL document CHEMBL1961873, “Compounds: GSK PKIS; Assays: Nanosyn kinase panel” (2012)

How the values were obtained:
[1] = target: SRSF protein kinase 1 (Homo sapiens) (UniProt Q96SB4); details: at 0.1 µM
[2] = target: SRSF protein kinase 1 (Homo sapiens) (UniProt Q96SB4); details: at 1 µM
[3] = target: Phosphatidylinositol 4,5-bisphosphate 3-kinase catalytic subunit alpha isoform (Homo sapiens) (UniProt P42336); details: at 0.1 µM
[4] = target: Phosphatidylinositol 4,5-bisphosphate 3-kinase catalytic subunit alpha isoform (Homo sapiens) (UniProt P42336); details: at 1 µM
[5] = target: T1, Phosphatidylinositol 4,5-bisphosphate 3-kinase catalytic subunit delta isoform (Homo sapiens) (UniProt O00329); details: at 0.1 µM
T1 sequence (whole entry): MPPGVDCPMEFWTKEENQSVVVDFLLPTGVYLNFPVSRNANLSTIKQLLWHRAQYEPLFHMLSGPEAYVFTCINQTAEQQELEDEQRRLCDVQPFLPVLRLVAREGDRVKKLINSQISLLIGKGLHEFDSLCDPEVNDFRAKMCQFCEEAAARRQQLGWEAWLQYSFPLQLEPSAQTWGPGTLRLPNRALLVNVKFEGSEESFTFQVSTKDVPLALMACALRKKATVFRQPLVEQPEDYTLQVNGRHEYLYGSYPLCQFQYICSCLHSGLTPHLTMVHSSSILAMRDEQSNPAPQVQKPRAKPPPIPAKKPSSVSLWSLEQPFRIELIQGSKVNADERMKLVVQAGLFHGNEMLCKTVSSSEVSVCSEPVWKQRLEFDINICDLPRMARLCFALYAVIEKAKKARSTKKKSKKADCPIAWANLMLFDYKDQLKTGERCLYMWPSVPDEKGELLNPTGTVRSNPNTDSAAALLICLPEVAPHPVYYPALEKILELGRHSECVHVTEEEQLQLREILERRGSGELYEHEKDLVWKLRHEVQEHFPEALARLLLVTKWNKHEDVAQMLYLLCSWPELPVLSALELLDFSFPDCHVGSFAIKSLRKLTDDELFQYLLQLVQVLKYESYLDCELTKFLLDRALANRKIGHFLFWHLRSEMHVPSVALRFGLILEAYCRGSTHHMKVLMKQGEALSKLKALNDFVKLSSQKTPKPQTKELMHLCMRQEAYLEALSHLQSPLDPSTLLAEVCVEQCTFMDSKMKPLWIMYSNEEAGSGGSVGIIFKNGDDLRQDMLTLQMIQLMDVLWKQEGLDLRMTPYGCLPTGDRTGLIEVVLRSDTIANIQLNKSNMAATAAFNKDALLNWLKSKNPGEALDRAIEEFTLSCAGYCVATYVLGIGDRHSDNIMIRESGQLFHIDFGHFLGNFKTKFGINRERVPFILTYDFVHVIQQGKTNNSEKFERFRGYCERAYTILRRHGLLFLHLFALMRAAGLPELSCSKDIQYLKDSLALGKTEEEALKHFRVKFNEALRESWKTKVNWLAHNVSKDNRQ

[6] = target: T1, Phosphatidylinositol 4,5-bisphosphate 3-kinase catalytic subunit delta isoform (Homo sapiens); details: at 1 µM
[7] = target: Phosphatidylinositol 4-kinase beta (Homo sapiens) (UniProt Q9UBF8); details: at 0.1 µM
[8] = target: Phosphatidylinositol 4-kinase beta (Homo sapiens) (UniProt Q9UBF8); details: at 1 µM
[9] = target: Sphingosine kinase 1 (Homo sapiens) (UniProt Q9NYA1); details: at 0.1 µM
[10] = target: Sphingosine kinase 1 (Homo sapiens) (UniProt Q9NYA1); details: at 1 µM
[11] = target: T2, Sphingosine kinase 2 (Homo sapiens) (UniProt Q9NRA0); details: at 0.1 µM
T2 sequence (whole entry): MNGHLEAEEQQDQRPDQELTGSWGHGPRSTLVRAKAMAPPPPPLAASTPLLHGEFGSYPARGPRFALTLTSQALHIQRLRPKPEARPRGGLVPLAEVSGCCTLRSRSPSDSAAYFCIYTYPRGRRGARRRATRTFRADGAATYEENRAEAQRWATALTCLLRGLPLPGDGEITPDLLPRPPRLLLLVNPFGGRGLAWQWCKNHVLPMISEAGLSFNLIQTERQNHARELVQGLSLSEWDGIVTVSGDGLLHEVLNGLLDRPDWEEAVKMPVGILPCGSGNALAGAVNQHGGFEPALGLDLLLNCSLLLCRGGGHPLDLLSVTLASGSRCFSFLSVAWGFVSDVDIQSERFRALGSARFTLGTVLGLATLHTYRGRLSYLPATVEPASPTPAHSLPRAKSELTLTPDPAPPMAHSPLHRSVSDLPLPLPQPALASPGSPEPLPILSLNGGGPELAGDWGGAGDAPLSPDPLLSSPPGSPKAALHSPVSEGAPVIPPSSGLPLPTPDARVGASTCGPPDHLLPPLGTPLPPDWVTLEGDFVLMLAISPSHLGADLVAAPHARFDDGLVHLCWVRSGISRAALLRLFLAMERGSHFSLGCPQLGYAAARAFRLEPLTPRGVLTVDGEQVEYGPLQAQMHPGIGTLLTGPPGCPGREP

[12] = target: T2, Sphingosine kinase 2 (Homo sapiens); details: at 1 µM
[13] = target: Casein kinase II subunit alpha (Homo sapiens) (UniProt P68400); details: at 0.1 µM
[14] = target: Casein kinase II subunit alpha (Homo sapiens) (UniProt P68400); details: at 1 µM
[15] = target: T3, Inhibitor of nuclear factor kappa-B kinase subunit alpha (Homo sapiens) (UniProt O15111); details: at 0.1 µM
T3 sequence (whole entry): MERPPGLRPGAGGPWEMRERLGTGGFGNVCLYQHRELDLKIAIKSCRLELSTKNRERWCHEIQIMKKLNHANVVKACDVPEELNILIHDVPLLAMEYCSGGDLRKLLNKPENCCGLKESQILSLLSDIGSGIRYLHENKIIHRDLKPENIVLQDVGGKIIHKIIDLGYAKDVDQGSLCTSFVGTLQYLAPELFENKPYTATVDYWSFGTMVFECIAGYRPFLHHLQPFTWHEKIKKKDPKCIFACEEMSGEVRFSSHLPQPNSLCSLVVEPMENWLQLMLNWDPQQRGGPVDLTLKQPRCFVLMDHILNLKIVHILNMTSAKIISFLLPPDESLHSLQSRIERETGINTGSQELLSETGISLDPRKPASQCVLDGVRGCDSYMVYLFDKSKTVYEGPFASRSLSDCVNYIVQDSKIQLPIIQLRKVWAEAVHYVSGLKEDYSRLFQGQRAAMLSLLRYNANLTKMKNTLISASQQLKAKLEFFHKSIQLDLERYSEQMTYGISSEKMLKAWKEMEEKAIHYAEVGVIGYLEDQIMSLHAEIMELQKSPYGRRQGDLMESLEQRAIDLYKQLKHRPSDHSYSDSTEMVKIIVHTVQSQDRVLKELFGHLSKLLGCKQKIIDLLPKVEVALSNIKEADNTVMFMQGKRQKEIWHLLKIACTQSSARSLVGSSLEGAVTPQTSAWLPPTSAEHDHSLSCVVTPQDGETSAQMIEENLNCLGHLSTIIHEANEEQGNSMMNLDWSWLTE

[16] = target: T3, Inhibitor of nuclear factor kappa-B kinase subunit alpha (Homo sapiens); details: at 1 µM
[17] = target: T4, Inhibitor of nuclear factor kappa-B kinase subunit beta (Homo sapiens) (UniProt O14920); details: at 0.1 µM
T4 sequence (whole entry): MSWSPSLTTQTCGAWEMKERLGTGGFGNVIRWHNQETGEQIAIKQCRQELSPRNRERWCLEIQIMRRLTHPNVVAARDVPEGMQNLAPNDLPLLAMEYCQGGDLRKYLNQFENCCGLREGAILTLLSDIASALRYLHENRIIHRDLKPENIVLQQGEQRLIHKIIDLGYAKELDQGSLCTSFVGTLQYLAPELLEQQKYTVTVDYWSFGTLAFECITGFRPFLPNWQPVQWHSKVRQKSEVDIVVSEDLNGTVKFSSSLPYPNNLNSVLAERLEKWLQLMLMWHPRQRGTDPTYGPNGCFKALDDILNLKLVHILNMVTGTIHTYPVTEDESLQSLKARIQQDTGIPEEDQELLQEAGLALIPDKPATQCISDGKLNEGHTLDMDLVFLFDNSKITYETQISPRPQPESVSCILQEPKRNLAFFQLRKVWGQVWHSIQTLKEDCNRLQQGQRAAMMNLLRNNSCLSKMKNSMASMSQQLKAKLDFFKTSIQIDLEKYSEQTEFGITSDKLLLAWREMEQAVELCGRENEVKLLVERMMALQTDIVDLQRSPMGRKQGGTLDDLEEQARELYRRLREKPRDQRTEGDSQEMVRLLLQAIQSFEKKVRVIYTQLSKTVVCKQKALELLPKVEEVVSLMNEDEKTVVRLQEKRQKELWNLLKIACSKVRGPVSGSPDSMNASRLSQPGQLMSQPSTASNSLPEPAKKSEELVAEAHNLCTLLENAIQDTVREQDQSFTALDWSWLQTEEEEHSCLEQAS

[18] = target: T4, Inhibitor of nuclear factor kappa-B kinase subunit beta (Homo sapiens); details: at 1 µM
[19] = target: T5, Inhibitor of nuclear factor kappa-B kinase subunit epsilon (Homo sapiens) (UniProt Q14164); details: at 0.1 µM;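 note: mean inhibition of IKKε reported, from the GSK PKIS dataset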
T5 sequence (whole entry): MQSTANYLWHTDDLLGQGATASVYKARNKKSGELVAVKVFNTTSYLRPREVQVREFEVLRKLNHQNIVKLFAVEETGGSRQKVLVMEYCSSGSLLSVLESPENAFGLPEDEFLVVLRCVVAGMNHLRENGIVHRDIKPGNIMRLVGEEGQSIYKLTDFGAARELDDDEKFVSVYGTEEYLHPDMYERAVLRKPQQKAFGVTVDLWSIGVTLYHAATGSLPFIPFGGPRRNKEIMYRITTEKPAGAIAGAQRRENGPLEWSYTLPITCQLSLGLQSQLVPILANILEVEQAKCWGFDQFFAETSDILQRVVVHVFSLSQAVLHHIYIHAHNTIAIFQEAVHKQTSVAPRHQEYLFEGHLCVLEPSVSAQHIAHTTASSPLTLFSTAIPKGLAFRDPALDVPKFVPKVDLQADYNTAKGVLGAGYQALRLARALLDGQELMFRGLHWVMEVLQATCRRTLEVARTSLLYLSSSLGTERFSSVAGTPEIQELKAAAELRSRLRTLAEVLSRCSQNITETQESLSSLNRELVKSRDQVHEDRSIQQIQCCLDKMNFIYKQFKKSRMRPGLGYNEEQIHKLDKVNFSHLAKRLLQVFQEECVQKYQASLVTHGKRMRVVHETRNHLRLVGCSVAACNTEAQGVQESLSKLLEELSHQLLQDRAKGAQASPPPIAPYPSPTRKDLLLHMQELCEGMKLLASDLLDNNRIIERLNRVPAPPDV

[20] = target: T6, Mitogen-activated protein kinase 12 (Homo sapiens) (UniProt P53778); details: at 1 µM;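 note: values are averaged p38gamma kinase inhibition readings, compounds tested at 1 µM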
T6 sequence (whole entry): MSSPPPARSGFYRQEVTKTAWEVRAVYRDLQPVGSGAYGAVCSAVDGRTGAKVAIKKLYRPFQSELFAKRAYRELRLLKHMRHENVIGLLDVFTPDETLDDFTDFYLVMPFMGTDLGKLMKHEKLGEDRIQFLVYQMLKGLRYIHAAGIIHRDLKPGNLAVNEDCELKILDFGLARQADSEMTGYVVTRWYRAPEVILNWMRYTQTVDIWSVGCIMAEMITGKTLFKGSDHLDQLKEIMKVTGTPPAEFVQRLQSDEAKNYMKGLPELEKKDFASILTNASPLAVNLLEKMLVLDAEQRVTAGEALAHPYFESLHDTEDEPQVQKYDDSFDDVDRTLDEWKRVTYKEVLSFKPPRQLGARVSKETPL

Chain of Casein kinase II subunit alpha (Homo sapiens) (P68400 whole entry, looked up): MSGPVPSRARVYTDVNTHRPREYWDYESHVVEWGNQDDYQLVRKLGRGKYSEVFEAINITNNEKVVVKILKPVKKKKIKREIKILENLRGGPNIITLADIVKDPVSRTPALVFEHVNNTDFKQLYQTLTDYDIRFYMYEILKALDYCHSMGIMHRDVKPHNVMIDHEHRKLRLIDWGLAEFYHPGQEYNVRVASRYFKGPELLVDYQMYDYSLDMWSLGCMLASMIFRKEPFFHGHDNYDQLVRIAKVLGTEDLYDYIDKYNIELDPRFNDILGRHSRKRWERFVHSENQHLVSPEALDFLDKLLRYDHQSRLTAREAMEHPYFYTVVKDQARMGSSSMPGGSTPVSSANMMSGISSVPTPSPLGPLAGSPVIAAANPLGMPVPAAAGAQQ
Chain of Sphingosine kinase 1 (Homo sapiens) (Q9NYA1 whole entry): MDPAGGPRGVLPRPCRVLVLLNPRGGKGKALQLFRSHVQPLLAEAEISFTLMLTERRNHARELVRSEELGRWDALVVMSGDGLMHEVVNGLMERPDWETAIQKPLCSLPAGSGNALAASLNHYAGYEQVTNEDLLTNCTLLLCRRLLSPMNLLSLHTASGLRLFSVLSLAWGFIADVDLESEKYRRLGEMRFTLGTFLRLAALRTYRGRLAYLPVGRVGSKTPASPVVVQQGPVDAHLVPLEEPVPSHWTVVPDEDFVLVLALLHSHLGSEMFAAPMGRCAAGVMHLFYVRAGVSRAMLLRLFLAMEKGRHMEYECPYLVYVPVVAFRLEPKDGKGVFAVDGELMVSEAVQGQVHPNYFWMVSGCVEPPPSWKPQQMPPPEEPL
Chain of Phosphatidylinositol 4,5-bisphosphate 3-kinase catalytic subunit alpha isoform (Homo sapiens) (P42336 whole entry, canonical isoform): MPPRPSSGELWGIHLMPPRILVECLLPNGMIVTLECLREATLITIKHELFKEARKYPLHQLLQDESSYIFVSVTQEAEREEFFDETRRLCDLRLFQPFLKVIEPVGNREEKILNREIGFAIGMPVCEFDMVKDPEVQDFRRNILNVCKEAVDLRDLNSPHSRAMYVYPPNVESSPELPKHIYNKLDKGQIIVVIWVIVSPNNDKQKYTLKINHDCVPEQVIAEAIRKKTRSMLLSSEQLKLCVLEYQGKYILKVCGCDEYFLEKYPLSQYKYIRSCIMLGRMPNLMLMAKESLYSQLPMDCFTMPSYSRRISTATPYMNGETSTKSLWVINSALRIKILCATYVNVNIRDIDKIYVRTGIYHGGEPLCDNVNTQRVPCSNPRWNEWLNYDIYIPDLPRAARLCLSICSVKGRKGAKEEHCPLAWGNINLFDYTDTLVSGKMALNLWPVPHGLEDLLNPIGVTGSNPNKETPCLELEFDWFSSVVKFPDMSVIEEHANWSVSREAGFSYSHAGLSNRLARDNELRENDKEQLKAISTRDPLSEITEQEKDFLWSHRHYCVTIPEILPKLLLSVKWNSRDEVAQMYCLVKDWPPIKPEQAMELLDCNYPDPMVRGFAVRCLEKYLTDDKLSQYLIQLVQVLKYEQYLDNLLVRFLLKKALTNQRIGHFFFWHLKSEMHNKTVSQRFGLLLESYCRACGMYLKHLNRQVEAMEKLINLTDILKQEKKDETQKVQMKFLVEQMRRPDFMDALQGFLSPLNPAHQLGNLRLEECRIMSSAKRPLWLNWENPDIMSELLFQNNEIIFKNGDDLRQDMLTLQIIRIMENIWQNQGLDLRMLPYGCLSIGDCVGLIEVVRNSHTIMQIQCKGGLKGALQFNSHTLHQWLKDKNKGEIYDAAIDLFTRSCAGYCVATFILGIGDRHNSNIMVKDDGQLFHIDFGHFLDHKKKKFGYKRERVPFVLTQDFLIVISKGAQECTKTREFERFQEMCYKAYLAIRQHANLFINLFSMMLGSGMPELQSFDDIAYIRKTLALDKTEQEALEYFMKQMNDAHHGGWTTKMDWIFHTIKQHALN
Chain of SRSF protein kinase 1 (Homo sapiens) (Q96SB4 whole entry, canonical isoform): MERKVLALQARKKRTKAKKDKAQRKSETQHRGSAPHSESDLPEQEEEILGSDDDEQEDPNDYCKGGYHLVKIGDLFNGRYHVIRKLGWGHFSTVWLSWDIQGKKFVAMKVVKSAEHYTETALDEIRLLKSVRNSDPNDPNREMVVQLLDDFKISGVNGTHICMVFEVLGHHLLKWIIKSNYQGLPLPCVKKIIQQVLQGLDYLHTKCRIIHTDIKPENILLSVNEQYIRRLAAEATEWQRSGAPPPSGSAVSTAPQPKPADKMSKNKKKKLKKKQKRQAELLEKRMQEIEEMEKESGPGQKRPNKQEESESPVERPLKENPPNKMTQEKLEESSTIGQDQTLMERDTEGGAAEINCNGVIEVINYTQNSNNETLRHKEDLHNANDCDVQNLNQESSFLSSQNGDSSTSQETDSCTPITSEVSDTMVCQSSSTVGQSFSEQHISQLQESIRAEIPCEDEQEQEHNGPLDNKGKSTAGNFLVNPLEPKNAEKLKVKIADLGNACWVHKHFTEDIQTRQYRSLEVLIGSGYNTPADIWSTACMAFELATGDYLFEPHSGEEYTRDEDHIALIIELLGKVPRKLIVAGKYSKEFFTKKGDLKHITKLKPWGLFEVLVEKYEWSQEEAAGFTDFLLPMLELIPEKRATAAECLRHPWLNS
Chain of Phosphatidylinositol 4-kinase beta (Homo sapiens) (Q9UBF8 2-816 limits assumed): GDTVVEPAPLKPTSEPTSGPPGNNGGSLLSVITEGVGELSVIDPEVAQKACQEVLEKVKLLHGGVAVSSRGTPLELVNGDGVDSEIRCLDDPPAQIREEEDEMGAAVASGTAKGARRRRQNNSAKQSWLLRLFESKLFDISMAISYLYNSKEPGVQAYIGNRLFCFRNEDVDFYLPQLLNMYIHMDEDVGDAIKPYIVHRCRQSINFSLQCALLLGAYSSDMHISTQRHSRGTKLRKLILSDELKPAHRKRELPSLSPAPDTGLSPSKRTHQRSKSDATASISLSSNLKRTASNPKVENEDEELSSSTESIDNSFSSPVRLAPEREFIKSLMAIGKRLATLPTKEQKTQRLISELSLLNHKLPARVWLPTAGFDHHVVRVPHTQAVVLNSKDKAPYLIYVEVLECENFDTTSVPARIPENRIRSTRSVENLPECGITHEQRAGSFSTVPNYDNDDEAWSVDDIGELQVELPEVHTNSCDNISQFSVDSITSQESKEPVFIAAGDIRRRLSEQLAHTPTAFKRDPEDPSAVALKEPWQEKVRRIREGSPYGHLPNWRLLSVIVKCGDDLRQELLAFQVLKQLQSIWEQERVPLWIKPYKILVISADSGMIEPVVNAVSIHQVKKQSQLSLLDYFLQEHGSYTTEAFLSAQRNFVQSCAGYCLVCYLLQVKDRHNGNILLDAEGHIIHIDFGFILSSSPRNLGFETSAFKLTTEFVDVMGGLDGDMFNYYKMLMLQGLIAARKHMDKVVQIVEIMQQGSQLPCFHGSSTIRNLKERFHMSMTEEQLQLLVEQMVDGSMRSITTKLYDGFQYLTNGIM

| Structure (SMILES) | inhibition [1] | inhibition [2] | inhibition [3] | inhibition [4] | inhibition [5] | inhibition [6] | inhibition [7] | inhibition [8] | inhibition [9] | inhibition [10] | inhibition [11] | inhibition [12] | inhibition [13] | inhibition [14] | inhibition [15] | inhibition [16] | inhibition [17] | inhibition [18] | inhibition [19] | inhibition [20] |
| --- | --- | --- | --- | --- | --- | --- | --- | --- | --- | --- | --- | --- | --- | --- | --- | --- | --- | --- | --- | --- |
| Fc1ccc(-c2ncn(C3CCNCC3)c2-c2ccnc(Oc3ccc4c(c3)OCO4)n2)cc1 | -1.04% | 0.51% | 4.23% | 4.92% | 0.82% | 3.24% | 2.26% | 4.42% | 1.03% | -2.26% | -0.59% | 0% | 11.3% | 3.74% | 5% | 9.09% | 6.93% | 8.89% | 7.17% |  |
| Cc1nnc(-c2ccc(C)c(-c3ccc(C(=O)NCc4ccc(Cl)cc4)cc3)c2)o1 | -1.29% | -1.82% | 3.66% | 2.48% | 2.02% | 3.9% |  | -0.13% | 0.23% | -3.95% | 0.02% | 0.44% | 2.9% | 5.39% | 8.21% | 5.98% | 6.95% | 4.95% | 5.66% | 3.42% |
| NC(=O)c1cc(-c2ccc(F)cc2)cc(-c2ccncc2)c1N | -2.19% | -2.78% | 3.84% | 22.8% | 2.48% | 4.83% | -4.18% | -2.52% | -2.79% | 4.1% | 1.03% | -1.1% | 3.42% | 8.62% |  |  |  |  | 6.05% | 3.29% |
| COc1ccc(-c2ccc3c(NC(=O)C4CC4)n[nH]c3n2)cc1 | -0.87% | 1.03% | 1.49% | 0.27% | -0.49% | -0.82% | -2.64% | -0.19% | 0.68% | -0.43% | -0.3% | 1.99% | 3.46% | 8.9% | 9.58% | 7.37% | 4.51% | 4.44% | 6.37% | 0.89% |
| C/C(Nc1ccc(S(N)(=O)=O)cc1)=C1/C(=O)Nc2ccccc21 | 2.04% | 1.41% | 0.42% | 1.42% | 2.42% | 3.52% | -1.12% | -0.13% | -1.38% | 2.7% | 0.02% | 0.53% | -0.1% | 7.42% | 4.91% | 2.59% | -0.76% | 1.17% | -2.73% | -1.66% |
| NC(=O)c1cc(-c2ccncc2)cc(-c2ccccc2)c1N | -1.6% | -0.84% | 4.53% | 6.5% | 3.68% | 5.3% | 0.64% | 3.86% | -0.86% | 1.79% | -0.11% | -1.58% | 2.36% | 2.75% |  |  | 9.18% | 27.5% | 6.3% | 3.34% |
| CN(C)CCCNc1nccc(-c2c(-c3ccc(F)cc3)nn3cc(C(F)(F)F)ccc23)n1 | -0.17% | -0.01% | 0.79% | 0.02% | 2.6% | 2% | -3.83% | 11.1% | 0% | -2.46% | -0.03% | -0.25% | 1.85% | 6.47% | 4.46% | -1.7% | 1.56% | 0% | 2.49% | 5.27% |
